What is called AC50 is the concentration at which the activity in the assay is half-maximal.

Each structure is given as a SMILES string. Records with an inconclusive call do not appear. More than one record can exist for a structure, and the calls need not agree. Active and inactive are the calls of the source. The calls were made as follows, unless noted: active = hit-call score of the fitted dose curve at least 0.9, where 1 is the maximum; inactive = score below 0.9.

The results in this text go back to PubChem BioAssay (EPA / NIEHS).

The nature of test [1]: IUF_NPC2c_oligodendrocyte_migration_120hr: Leibniz Research Institute for Environmental Medicine (IUF) 120-hour Neural Progenitor Cell Migration Assay for Oligodendrocyte Migration (NPC2c) (AID 2284297).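 Also: O4-positive oligodendrocyte migration distance divided by radial glia migration distance.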 The method, boiled down:
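hNPC spheres (GW 16-19 cortex), PDL/laminin, DMEM/F12 3:1 + 1% N2, 37C. Dosing day 0–5, half feed day 3, DMSO ≤0.1%. Fixed 120 h; O4 ICC + Hoechst, HCI. Readout: mean oligodendrocyte distance from sphere edge / radial glia distance.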

A short description of test [2]: IUF_NPC2a_radial_glia_migration_120hr: Leibniz Research Institute for Environmental Medicine (IUF) 120-hour Neural Progenitor Cell Migration Assay for Radial Glia Migration (NPC2a) (AID 2284298). The method, boiled down: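 Hoechst-stained nuclei imaged at 120 h; algorithm maps sphere core by densest nuclei, sets migration edge at density threshold, gives radial glia migration distance (um) per well vs DMSO. hNPC spheres (0.3 mm), PDL/laminin, DMEM/F12 3:1 + 1% N2.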

Test [3] can be described thus: IUF_NPC2a_radial_glia_migration_72hr: Leibniz Research Institute for Environmental Medicine (IUF) 72-hour Neural Progenitor Cell Migration Assay for Radial Glia Migration (NPC2a) (AID 2284299). The method, boiled down: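 Single 0.3 mm neurospheres were plated per well in N2 differentiation medium and exposed from the start of differentiation. After 72 hours, brightfield images were taken and radial glia migration from the sphere core edge was measured manually in four directions, averaged per well.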

Test [4] is described as follows: IUF_NPC2b_neuronal_migration_120hr: Leibniz Research Institute for Environmental Medicine (IUF) 120-hour Neural Progenitor Cell Migration Assay for Neuron Migration (NPC2b) (AID 2284300). The method, boiled down: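 hNPC spheres, PDL/laminin, DMEM:F12 3:1 + 1% N2, 37C/5% CO2; 7 concentrations + solvent control (DMSO ≤0.1%), 5 d exposure, half-feed day 3. Fix 120 h, TUBB3 ICC, HCI: mean neuron migration distance ÷ glia distance.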

The nature of test [5]: IUF_NPC3_neuronal_differentiation_120hr: Leibniz Research Institute for Environmental Medicine (IUF) 120-hour Neuronal Differentiation Assay (NPC3) (AID 2284301). The method, boiled down:
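hNPC spheres, PDL/laminin, DMEM/F12 3:1 + 1% N2, 37C, 5% CO2; 7 concentrations + solvent control, 5 d exposure, half-change day 3. Fix 120 h; TUBB3/Hoechst ICC, CNN neuron calling; % neurons vs nuclei, DMSO-normalized.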

The nature of test [6]: IUF_NPC4_neurite_length_120hr: Leibniz Research Institute for Environmental Medicine (IUF) 120-hour Neuronal Morphology Assay for Neurite Length (NPC4) (AID 2284302). An outline of the steps: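 hNPC spheres (0.3 mm, fetal brain GW 16-19) on PDL/laminin, DMEM:F12 3:1 + 1% N2, 37C 5% CO2; 7 concs + solvent control, day 0-5, half medium change d3; fix 120 h, TUBB3 ICC, mean neurite length um vs DMSO.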

Test [7] can be described thus: IUF_NPC2-5_cytotoxicity_72hr: Cytotoxicity Assessment at 72 hours in the Leibniz Research Institute for Environmental Medicine (IUF) Neural Progenitor Cell Migration and Differentiation Assay for Cytotoxicity (NPC2-5) (AID 2284306; active = hit-call score of the fitted dose curve at least 0.9, where 1 is the maximum;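 also: LDH release into supernatant measured by resorufin fluorescence marking membrane damage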). An outline of the steps:
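hNPC spheres (0.3 mm), PDL/laminin, DMEM/F12 3:1 + 1% N2; cpd from d0, 7 concs + SC, DMSO max 0.1%; half-medium refresh d3. Readout: supernatant LDH via resorufin fluorescence (RFU), 72 h; gain-of-signal fit.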

A short description of test [8]: IUF_NPC2-5_cytotoxicity_120hr: Cytotoxicity Assessment at 120 hours in the Leibniz Research Institute for Environmental Medicine (IUF) Neural Progenitor Cell Migration and Differentiation Assay (NPC2-5) (AID 2284307; active = hit-call score of the fitted dose curve at least 0.9, where 1 is the maximum;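 as to AC50: LDH released into supernatant as membrane damage marker via resorufin fluorescence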). An outline of the steps: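 hNPC spheres on PDL/laminin, N2 medium, 37C; 7 concs + solvent control, DMSO ≤0.1%; 5-day exposure, half medium changed day 3. LDH in supernatant at 120 h, resazurin→resorufin fluorescence, gain-of-signal.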

Test [9] can be described thus: IUF_NPC2-5_cell_number_120hr: Cell Number Assessment at 120 hours in the Leibniz Research Institute for Environmental Medicine (IUF) Neural Progenitor Cell Migration and Differentiation Assay (NPC2-5) (AID 2284308).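 Also: count of Hoechst-stained nuclei in migration zone around plated human neural progenitor spheres.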 The method, boiled down: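 Hoechst-stained nuclei within the migration area were counted by automated high content imaging after 120 h. Single hNPC spheres differentiated on poly-D-lysine/laminin in DMEM/F12 (3:1) with 1% N2, compound present throughout, DMSO ≤0.1%.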

Test [10] is described as follows: IUF_NPC2-5_viability_120hr: Viability Assessment at 120 hours in the Leibniz Research Institute for Environmental Medicine (IUF) Neural Progenitor Cell Migration and Differentiation Assay (NPC2-5) (AID 2284312). The method, boiled down:
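Human fetal neural progenitor spheres (0.3 mm) plated on poly-D-lysine/laminin in N2 differentiation medium, exposed 120 h with half-medium refresh at day 3. Viability by alamar blue resazurin fluorescence; 7 concentrations, DMSO max 0.1%.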

The nature of test [11]: CCTE_Mundy_HCI_iCellGluta_NOG_NeuriteLength: CCTE's Neurite Outgrowth Assay in iCellGluta cells for Neurite Length, Mundy Lab (AID 2284318; active = hit-call score of the fitted dose curve at least 0.9, where 1 is the maximum). An outline of the steps: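 Automated high-content imaging of betaIII-tubulin (Alexa Fluor-488) and Hoechst-stained cells gave neurite length, normalized to the DMSO baseline.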
A short description of test [12]: IUF_NPC5_oligodendrocyte_differentiation_120hr: Leibniz Research Institute for Environmental Medicine (IUF) 120-hour Oligodendrocyte Differentiation Assay (NPC5) (AID 2284304; active = hit-call score of the fitted dose curve at least 0.9, where 1 is the maximum;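 also: primary human fetal neural progenitor spheres plated to migrate and differentiate; share of O4-positive cells among Hoechst nuclei found by CNN image analysis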). An outline of the steps:
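hNPC spheres, fetal cortex GW 16-19; PDL/laminin, DMEM:F12 3:1 + 1% N2, 37C/5% CO2; 7 concentrations + solvent control, 5 d exposure, half-change day 3. Readout: %O4+ of Hoechst+ nuclei in migration area, CNN classification; DMSO baseline.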

Test [13] can be described thus: IUF_NPC4_neurite_area_120hr: Leibniz Research Institute for Environmental Medicine (IUF) 120-hour Neuronal Morphology Assay for Neurite Area (NPC4) (AID 2284305; active = hit-call score of the fitted dose curve at least 0.9, where 1 is the maximum). An outline of the steps: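 hNPC spheres on PDL/laminin, N2 medium, 37C/5% CO2; dosed day 0, half-medium refresh day 3; fixed 120 h; TUBB3/Hoechst ICC, high-content imaging; neurite area = mean pixels per neuron (nuclei excluded); DMSO baseline, max 0.1%.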

Another test has as its system IYD (gene 389434). In words: CCTE_GLTED_hIYD: CCTE's human Iodotyrosine Deiodinase (xIYD) Inhibition Assay, Great Lakes Toxicology and Ecology Division (GLTED) Lab (AID 2284317; active = hit-call score of the fitted dose curve at least 0.9, where 1 is the maximum;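 also: cell-free human IYD enzyme made in baculovirus insect cells; iodide freed from monoiodotyrosine measured by cerium arsenite color change at 420 nm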). An outline of the steps: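 Deiodination of MIT by insect-cell-produced human IYD is measured after a 3 h incubation with test chemical. Free iodide passes through a Dowex column and accelerates Sandell-Kolthoff Ce4+ reduction, read at 420 nm; run in triplicate.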

Consider `O=C(O)COc1ccc(Cl)cc1Cl`, for which the result in test [1], in [2], in test [3], in test [4], in test [5] and in test [6] was inactive. Moreover, the result in test [7], in [8], in test [9], in test [10] and in test [11] was inactive.

Regarding `CC[C@H](C)[C@H]1O[C@]2(C=C[C@@H]1C)C[C@@H]1C[C@@H](C/C=C(\C)[C@@H](O[C@H]3C[C@H](OC)[C@@H](O[C@H]4C[C@H](OC)[C@@H](O)[C@H](C)O4)[C@H](C)O3)[C@@H](C)/C=C/C=C3\CO[C@@H]4[C@H](O)C(C)=C[C@@H](C(=O)O1)[C@]34O)O2` (tested in a mixture with another compound), the call in test [1], in test [4] and in test [13] was inactive. The AC50 in [2] was 3.4 µM (active); in test [3] it was 7.19 µM (active); in test [6], 7.61 µM (active); in [12], 0.444 µM (active); in [7], 7.55 µM (active); in test [8], 6.89 µM (active). Further, the AC50 in [9] is 7.63 µM (active); in [10], 8.02 µM (active); in test [11], 3.44 µM (active).

Regarding `CNC(=O)CSP(=S)(OC)OC`, the outcome in test [1], in test [2], in [3], in test [4], in test [5] and in [6] was inactive. Also, the outcome in [12], in test [13], in [7], in [8], in test [9] and in test [10] was inactive. Moreover, the compound was classed as inactive in [11].

Consider `CCCN(CCOc1c(Cl)cc(Cl)cc1Cl)C(=O)n1ccnc1`, for which the outcome in the test with IYD (gene 389434) was inactive.

As to `CCC(C)(C)C(=O)OC1=C(c2ccc(Cl)cc2Cl)C(=O)OC12CCCCC2`, the call in test [1], in test [2], in test [3], in test [4], in test [5] and in [6] was inactive. The result in [13], in [7], in test [8], in [9] and in [10] was inactive. The AC50 in [11] was 21.9 µM (active).

Regarding `O=[N+]([O-])/N=C1\NCCN1Cc1ccc(Cl)nc1`, the call in [1], in test [2], in test [3], in [4], in test [5] and in test [6] was inactive. In addition, the result in [12], in [13], in [7], in test [8], in test [9] and in test [10] was inactive. Also, the half-maximal activity concentration (AC50) in test [11] was 15 µM (active).

As for `CC1(c2ccc(Oc3ccccc3)cc2)OC(=O)N(Nc2ccccc2)C1=O` (centres undefined), the outcome in [1], in test [3], in [4], in [5], in test [6] and in test [13] was inactive. Further, the result in test [7], in test [8], in [9], in test [10] and in [11] was inactive. Moreover, the AC50 is 5 µM (active) in test [2] and 1.61 µM (active) in test [12].

For the compound `CC1(C)C(C=C(Cl)Cl)C1C(=O)OC(C#N)c1ccc(F)c(Oc2ccccc2)c1` (centres undefined), the compound was called inactive in [1], in test [2], in [3], in test [4], in test [5] and in test [6]. Also, the outcome in test [13], in [7], in [8], in test [9], in test [10] and in test [11] was inactive. In addition, the AC50 in test [12] is 0.227 µM (active); in [11] it was 9.9 µM (active).
